CHT block: inhibitors of human choline transporter CHT. CHT-expressing cells, membrane potential dye, choline response; active compounds read low. B-score at 10 µM. High affinity choline transporter 1 (Homo sapiens), Q9GZV3. actives 0.86% (n = 310,000);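 active means B-score over 3 SD under the library average, and starting fluorescence ratio not unusually high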;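 further: choline stimulus applied at its EC90 after an EC20 pre-addition; B-score computed on integrated fluorescence ratio after choline addition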
TMEM16A act: TMEM16A chloride channel activators or potentiators, primary screen, cell-based, HTS | Anoctamin-1 (Mus musculus), Q8BHY3 | HEK293 TMEM16A/YFP-H148Q/I152L, iodide quench fluorescence; active compounds read low | B-score at 10 µM | actives 0.3% (n = 340,000) | AID 623877, 2012;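 active means fluorescence-ratio B-score plate-corrected deviation score at least 3 library SD below zero, with starting fluorescence score within 5 deviations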;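 further: channel opened by trigger with iodide after compound preincubation; score built on the fluorescence ratio of max minus min over baseline; more negative score means more quench and so TMEM16A activation or potentiation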
Target sequence (Q8BHY3 whole entry, looked up): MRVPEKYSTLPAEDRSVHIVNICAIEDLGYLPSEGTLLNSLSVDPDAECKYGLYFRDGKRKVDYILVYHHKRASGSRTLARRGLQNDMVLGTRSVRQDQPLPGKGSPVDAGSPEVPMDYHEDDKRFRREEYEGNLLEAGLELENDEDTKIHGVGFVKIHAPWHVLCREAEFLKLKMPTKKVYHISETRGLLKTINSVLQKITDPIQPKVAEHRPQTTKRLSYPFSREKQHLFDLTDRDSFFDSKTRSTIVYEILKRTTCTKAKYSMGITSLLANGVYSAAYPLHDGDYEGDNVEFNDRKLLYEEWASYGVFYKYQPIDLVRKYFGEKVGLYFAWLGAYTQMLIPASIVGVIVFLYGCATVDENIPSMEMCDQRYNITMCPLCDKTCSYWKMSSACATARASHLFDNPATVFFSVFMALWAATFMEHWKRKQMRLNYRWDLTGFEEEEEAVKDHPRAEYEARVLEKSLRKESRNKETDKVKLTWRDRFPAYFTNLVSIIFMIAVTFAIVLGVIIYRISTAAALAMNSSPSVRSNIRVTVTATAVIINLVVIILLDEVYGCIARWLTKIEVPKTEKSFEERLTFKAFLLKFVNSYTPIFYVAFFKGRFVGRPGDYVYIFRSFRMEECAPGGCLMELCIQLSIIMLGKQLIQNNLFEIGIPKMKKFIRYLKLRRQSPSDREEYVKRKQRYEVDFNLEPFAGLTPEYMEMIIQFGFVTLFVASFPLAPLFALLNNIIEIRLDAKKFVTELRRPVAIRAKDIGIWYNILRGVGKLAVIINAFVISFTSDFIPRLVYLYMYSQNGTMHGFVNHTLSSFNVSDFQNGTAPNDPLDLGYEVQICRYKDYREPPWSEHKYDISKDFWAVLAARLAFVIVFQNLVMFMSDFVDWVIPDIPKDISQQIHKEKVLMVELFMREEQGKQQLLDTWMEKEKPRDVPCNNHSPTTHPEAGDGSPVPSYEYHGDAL
CHT allo act: CHT positive allosteric modulators, primary screen, cell-based, membrane potential dye, choline EC20 | CHT-expressing cells; active compounds read high; LV-AA mutant CHT in HEK293 cells | B-score at 10 µM | actives 0.49% (n = 310,000);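 active means initial fluorescence not abnormally high and integrated response B-score, plate-corrected, over 3 SD above library mean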
ANO1 block: TMEM16A chloride channel inhibitors, primary screen, cell-based, HTS | actives 1.2% (n = 310,000) | HEK293 TMEM16A/YFP iodide influx fluorescence, ionomycin | AID 588511, 2011 | normalized B-score (activity score, 25-100; higher = stronger inhibition) at 10 µM;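 active means ratio plate-corrected score three or more library SD toward inhibition, starting fluorescence score within five deviations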;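 further: score derived from kinetic fluorescence span divided by baseline fluorescence per well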
An asterisk follows results filed as active; i = inactive; . = no result shown. Compounds with a hit are over-represented: about 2.4% of the library has one in this group of screens.

SMILES	CHT block	TMEM16A act	CHT allo act	ANO1 block
COCCN(Cc1cn[nH]c1-c1ccc2cc(OC)ccc2c1)C(C)C	i	i	i	i
COc1ccc(-c2cc(C(=O)OCC(=O)NC(C)C)c3ccccc3n2)cc1	i	i	i	i
COc1ccc(-c2cc(C(=O)Nc3c(C)n(C)n(-c4ccccc4)c3=O)c3ccccc3n2)cc1	i	i	i	i
Nc1ncn(C(=S)Nc2ccccc2)n1	.	i	.	.
CCCCn1c(N)c(N(CC(C)C)C(=O)C2CC(=O)N(c3ccccc3C(C)CC)C2)c(=O)[nH]c1=O (stereo not given)	i	i	i	i
CC(C)(C)n1nnnc1C(c1ccc(F)cc1)N(Cc1ccc(F)cc1)Cc1ccco1 (stereo not given)	i	-5.1*	i	i
O=C1C(NS(=O)(=O)c2cccs2)=C(N2CCN(Cc3ccccc3)CC2)C(=O)c2ccccc21	-5.5*	i	i	i
c1ccc2c(c1)CCN2CCN1CCc2ccccc21	i	-17*	i	i
O=C(NCc1ccco1)c1sc(=S)n2c1[nH]c(=O)c1ccccc12	i	i	i	100*
Cc1ccccc1C(=O)N1CCN(c2ccc(NC(=O)c3ccc4c(c3)OCCO4)cc2)CC1	i	i	i	25*
CCOc1ccc(-n2c(C)cc(C(=O)NS(=O)(=O)c3ccc(C)cc3)c2C)cc1	i	i	i	i
CCOC(=O)Cc1csc(SCC(=O)Nc2cccc(C#N)c2)n1	i	i	i	i
CN(C)CCN1CCc2ccccc21	i	i	i	i
CCCC1=NN(C(=O)C(=O)Nc2ccc(Br)cc2)C(O)(C(F)(F)F)C1 (stereo not given)	i	i	i	25*
O=C(c1cc(-c2ccccc2Cl)nc2ccc(Br)cc12)N1CCN(c2ccccn2)CC1	i	i	i	25*
O=C(O)CSc1nc2c(cnn2-c2ccccc2)c(=O)n1-c1ccc(Br)cc1	i	i	i	i
Cc1c(C(=O)NCc2cccnc2)sc2nc(-c3ccc(F)cc3)cn12	i	-22*	i	i
O=C(/C=C/c1cccs1)Nc1ccncc1	i	i	i	i
Cc1ccn2c(C(=O)CSc3ccccc3Cl)c(C)nc2c1	i	i	i	i
CC(=O)n1cc(-c2ccncc2)c2ccccc21	i	i	6.5*	i
Cc1ccccc1C(=O)Nc1nc(=S)ss1	i	i	i	100*
COc1cc(/C=N/NC(N)=S)ccc1OCC(=O)N1CCOCC1	i	i	i	i
N#Cc1c(NC(=O)CSc2ncc(-c3ccccc3)n2CC2CCCO2)sc2c1CCCC2 (stereo not given)	i	i	i	i
COc1ccc2ccccc2c1/C=N/NC(=S)NCCN1CCOCC1	i	-29*	i	i
O=[N+]([O-])c1ccc(NC(=S)N2CCc3ccccc32)cc1	i	i	i	100*
SMILES	CHT block	TMEM16A act	CHT allo act	ANO1 block
Nc1ncnc2c1ncn2C1O[C@H](CO)[C@@H](O)[C@@H]1O (stereo not given in full)	i	i	i	i
Cc1ccc(-c2ccc(/C=C3\C(=O)ON=C3c3ccccc3)o2)c([N+](=O)[O-])c1	i	-5.7*	i	100*
Cc1c(C(=O)OCC(=O)N2c3ccccc3CC2C)oc2ccccc12 (stereo not given)	i	i	i	i
Nc1ccc(N2CCCCC2)c2nonc12	-7.6*	i	i	i
COCc1nc2ccccc2n1Cc1cccc(C)c1	i	i	i	i
Cc1cccc(Cn2cnc3c(sc4nc(C)cc(C)c43)c2=O)c1	i	i	i	i
Cc1ccc(C2c3c(C)nn(-c4ccc([N+](=O)[O-])cc4)c3N=C3C(=O)Nc4ccccc4N32)cc1 (stereo not given)	-6.3*	.	i	i
Nc1c(N2CCCCC2)c(=O)[nH]c(=O)n1-c1ccccc1	i	i	i	i
O=C(CN1CCOCC1)Nc1ncc(Cc2cccc3ccccc23)s1	i	i	i	25*
O=C(c1ccc(Br)cc1)c1cc2ccc(O)cc2oc1=O	i	i	i	25*
COc1ccc(/C(N)=N/OC(=O)CSc2ccc(C)cc2)cc1	i	i	i	100*
C/C=C(\C)C(=O)OC1CC(C)(C)C[C@H]2C3=CC[C@@H]4[C@@]5(C)CCC(O[C@@H]6O[C@@H](C(=O)O)[C@@H](O)C(O[C@@H]7OC[C@H](O)[C@@H](O)[C@@H]7O[C@@H]7OC(CO)C(O)[C@@H](O)[C@@H]7O)C6O[C@@H]6OC(CO)C(O)C(O)C6O)[C@@](C)(CO)[C@@H]5CC[C@]4(C)[C@]3(C)CC(O)[C@@]12CO (stereo not given in full)	.	-32*	.	.
O=C(Nc1ccc(Cl)c(S(=O)(=O)Nc2ccccc2Cl)c1)c1cccs1	i	i	i	25*
CCOC(=O)c1sc(NC(=O)COC(=O)CNC(=O)c2ccco2)c(C(=O)OCC)c1C	i	i	i	i
CCCCN(C(=O)CCCc1nc2ccccc2c(=O)[nH]1)c1c(N)n(CCCC)c(=O)[nH]c1=O	i	i	i	i
CCOC(=O)C(CSCC(=O)c1ccc(Br)cc1)NC(=O)OC(C)(C)C (stereo not given)	i	.	i	100*
CCOCCCN(C)C1CCN(C(=O)c2oc3ccccc3c2NC(=O)COc2ccc(F)cc2)CC1	-7.2*	i	i	i
CCc1ccc(NS(=O)(=O)c2ccc(C)c(C(=O)N3CCOCC3)c2)cc1	i	i	i	i
COc1cc(C(=O)Nc2nc(-c3ccc(F)cc3)cs2)ccc1OCC(=O)N1CCOCC1	i	i	i	25*
O=C(NN(C(=O)C1CC1)c1nc2ccccc2s1)C1CC1	i	i	i	i
COc1cc(OC)c(-c2nnc(-c3ccc(OC)c(OC)c3OC)o2)cc1OC	i	i	i	i
COc1ccc(CNC(=O)c2cc(C)nc3ccccc23)cc1OC	i	-5.6*	i	i
CCCS(=O)(=O)N1CCC(C(=O)NCCCOC(C)C)CC1	i	i	i	i
Cn1c(=S)c2[nH]c(SCCN3CCCC3)nc2n(C)c1=O	i	i	i	i
CCOC(=O)C(C)On1c(-c2ccc(Cl)cc2)nc2ccc([N+](=O)[O-])cc21 (stereo not given)	i	i	i	100*
CSCCC1NC(=O)N(CC(=O)N2N=C(c3ccc(Cl)cc3)CC2c2ccco2)C1=O (stereo not given)	i	i	i	25*
CCOC(=O)/C=c1\s/c(=C\c2ccccc2C)c(=O)n1CC(=O)NCc1ccc2c(c1)OCO2	i	i	i	i
Cc1nn(C(C)C(=O)NCc2cccs2)c(C)c1[N+](=O)[O-] (stereo not given)	i	i	i	i

Screening data from PubChem BioAssay.
